# Measurements: PubChem BioAssay (NCI)
# This is part of a sample that, as a whole, favours compounds with a hit. Of some 83,000 tested, about 20% had one in any assay.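 Cells were grown in 96-well plates and exposed to the test compound at a single concentration for 48 hours; results are reported as percent growth, with values below 10 considered active.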 The source made the active and inactive calls.
# Tested on: MDA-MB-468 breast
# Test: NCI-60 one-dose screen, 48 h (100 = growth as untreated, 0 = no growth, -100 = all killed)
# Settings: 10 µM unless noted
row,Compound,growth
1,Cc1cccc(C(=O)N(C(C)C)C(C)C)c1,105% (inactive)
2,CN(C)CC(O)c1ccc(/C=C/c2ccc(Cl)cc2)cc1 (centres undefined),-84.4% (active)
3,O=C(c1ccccc1)C(O)C(Br)(CBr)c1ccccc1 (centres undefined),50.7% (inactive)
4,CN1CCN(Cc2ccc(NC(=O)c3cncc(C#Cc4c(N)ncc5cc(F)ccc45)c3)cc2C(F)(F)F)CC1,55.6% (inactive)
5,Cc1cc2cn3c4cccnc4[nH]c(=O)c3c2cc1C,37.2% (inactive)
6,CS(=O)(=O)Nc1cc(-c2ccc3ncnc(Nc4ccc(OCc5ccccn5)c(Cl)c4)c3c2)cnc1Cl,-55.4% (active)
7,S=c1[nH]nc(-c2cc3ccc2CCc2ccc(cc2)CC3)n1-c1ccccc1,109% (inactive)
8,Cc1ccc(-c2csc(/N=C3\C(=O)Nc4ccccc43)n2)cc1,-12.5% (active)
9,COC(=O)c1c2c(c(C)[n+]([O-])c1C)C(=O)C=C(NCc1ccc(OC)cc1)C2=O,-61% (active)
10,O=C1c2c(c3c4ccccc4[nH]c3c3ccc4ccccc4c23)C(=O)N1CCN1CCNCC1,76.5% (inactive)
11,O=C(Nc1ccc2ncnc(Nc3ccc(F)c(Cl)c3)c2c1)c1ccccc1,-8.33% (active)
12,C=C(C)[C@@H]1CC[C@]2(C)[C@H](CC=C3[C@@H]4CC(C)(C)CC[C@]4(C=O)CC[C@]32C)[C@@]1(C)CCCN,51.3% (inactive)
13,CCOC(=O)c1sc(NC(=O)CN2CCC(Cc3ccccc3)CC2)nc1C,98.5% (inactive)
14,Cc1cc(C)c(NC(=O)c2sc3nc4c(cc3c2N)CCCCCC4)c(C)c1,40.1% (inactive)
